# Assay outcomes from PubChem.
# A selection: hits, their analogues and other compounds. The true share with any hit is near 7.3%.
# NPC1 promoter act = NPC1 promoter activation; Huh7 NPC1 promoter luciferase reporter, 24 h; Potency, µM (series often up to 9.22 µM), usual class: activators; 2.4% of 320,000 active; note: nearly all actives have a fitted effect of over 60% in size
#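 Readout is luciferase luminescence, reflecting NPC1 promoter activation in stably transfected Huh7 cells after 24 h compound exposure at 37 °C in reduced-serum medium with 10% FBS.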
# p53 reactivation = mutant p53 re-activation in reporter cells. AID 504706. Potency, µM (doses to about 92.2 µM), usual class: activators. 0.063% of 320,000 active. H1299 p53-A138V BP100-luciferase reporter, luminescence, 24 h; note: nearly all actives have a fitted effect of over 45% in size
#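 p53-null H1299 cells stably carrying temperature-sensitive p53-A138V and a BP100-luciferase reporter were pinned with compounds (4-point, 1:5 series) and held 24 hrs at 37 deg C. Luminescence was read 10 min after detection reagent.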
# SMN2 splice up = increases expression of the SMN2 splice variant. HEK293 SMN2-luciferase splicing reporter, luminescence, 30-36 h. Potency, µM (top dose mostly 46.1 µM), usual class: activators. 2.8% of 210,000 active. AID 1458; note: nearly all actives have a fitted effect of over 55% in size
#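 HEK293 cells carry an SMN2 minigene-luciferase reporter in which exon 7 inclusion puts luciferase in frame. Cells were seeded at 2000 cells/well, attached for 10-12 hours, then exposed to compounds for 30-36 hours at 37C before ONE-Glo luminescence.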
# FLuc counter = inhibits or activates purified firefly luciferase, miR-21 counter-screen; P08659; purified FLuc, Km substrates, luminescence inhibition; Potency, µM (highest dose often 57.5 µM), actives largely listed as inhibitors; 6.9% of 360,000 active; note: nearly all actives have a fitted effect of over 55% in size
# Target sequence (P08659 whole entry, looked up): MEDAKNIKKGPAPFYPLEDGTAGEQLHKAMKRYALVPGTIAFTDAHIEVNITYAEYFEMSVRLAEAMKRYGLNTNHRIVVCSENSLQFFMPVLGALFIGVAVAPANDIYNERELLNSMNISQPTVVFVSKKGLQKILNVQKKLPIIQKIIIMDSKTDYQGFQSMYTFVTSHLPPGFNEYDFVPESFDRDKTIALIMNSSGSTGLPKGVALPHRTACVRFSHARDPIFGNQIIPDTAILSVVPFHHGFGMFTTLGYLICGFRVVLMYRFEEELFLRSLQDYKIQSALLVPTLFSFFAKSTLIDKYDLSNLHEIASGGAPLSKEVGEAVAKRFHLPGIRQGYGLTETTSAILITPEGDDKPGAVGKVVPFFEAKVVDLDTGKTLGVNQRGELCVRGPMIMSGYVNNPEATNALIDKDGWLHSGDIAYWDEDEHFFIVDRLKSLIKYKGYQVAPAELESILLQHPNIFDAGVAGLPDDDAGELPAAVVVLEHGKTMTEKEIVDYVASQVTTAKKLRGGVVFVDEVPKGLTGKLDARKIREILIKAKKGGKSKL
#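 Purified P. pyralis luciferase, 10 nM final, with Km-level 10 uM D-luciferin and 10 uM ATP in 50 mM Tris acetate pH 7.5, 10 mM Mg acetate, 0.01% Tween-20, 0.05% BSA; 6-point qHTS titration about 60 µM downward; luminescence read.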
# ELG1 genotox = genotoxicity induction in ELG1-luciferase HEK293T cells; HEK293T ELG1-luciferase reporter, luminescence, 16 h; Potency, µM (doses to about 46 µM), most hits filed as activators; 1.3% of 330,000 active; AID 504466; note: nearly all actives have a fitted effect of over 60% in size
#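 ELG1-luciferase HEK293T cells, 2,000/well; compound pinned in; 16 hr, 37 °C, 5% CO2; ONE-Glo, 30 min RT; luminescence on CCD imager.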
# Rab9 prom act = Rab9 promoter activation | 2.8% of 320,000 active | Huh7 Rab9 promoter-luciferase reporter, luminescence, 24 h | Potency, µM (titrated, usually from 9.22 µM), usual class: activators; note: nearly all actives have a fitted effect of over 60% in size
#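 Luciferase signal after 10 min detection reagent at ambient indicates Rab9 promoter upregulation; stably transfected Huh7 cells were treated 24 h with compound in DMSO at 37 °C, 5% CO2.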
# A number is an active result; 0 = inactive; ? = inconclusive; - = not tested or not shown. Calls come from the whole dose curve; as a rule, active = well fitted curve in the direction sought with a large enough effect; inconclusive = small, poorly fitted or top-dose-only effect, or another doubt; inactive = no such curve, though single readings can be large; an effect the other way counts as inactive or inconclusive.
SMILES,NPC1 promoter act,p53 reactivation,SMN2 splice up,FLuc counter,ELG1 genotox,Rab9 prom act
Cc1oc2ccc(OCC(N)=O)cc2c1C(=O)OC(C)C,0,0,0,0,0,0
CC(C)c1ccc(N=C2NN=C(c3cccs3)CS2)cc1,2µM,?,13µM,6µM,?,0.71µM
Cc1ccc(NC(=O)c2oc3ccccc3c2NC(=O)c2ccc3c(c2)OCO3)cc1,0,0,0,6.7µM,0,0
Fc1ccc(Nc2nc(-c3cccnc3)cs2)cc1,0,0,13µM,3µM,?,?
COc1ccc(OC)c(C(=O)c2coc3ccc(OC(C)=O)cc23)c1,0,0,0,0,0,0
COC(=O)/N=C(/Cc1ccc(OC)cc1)c1ccc(OC)cc1,0,?,-,0.757µM,0,0
Cc1nonc1C(=O)N/N=C/c1cccc(O)c1,0,?,0,12µM,0,0
CC(=O)c1cccc(NC(=O)COC(=O)c2ccccc2C)c1,?,?,-,21.3µM,?,0
CN1CC[C@@]2(CCCN(S(=O)(=O)c3ccccc3)C2)C1,-,-,0,-,-,-
COc1ccc(C(=O)/C=C/Nc2ccc([N+](=O)[O-])cc2)cc1,?,?,?,0,0,?
CCCCn1c(/N=C/c2c[nH]c3ccccc23)nc2ccccc21,0,0,0,9.53µM,0,0
Cc1nnc(NC(=O)c2cc3n(n2)C(C(F)(F)F)CC(C2CC2)N3)s1 (stereo unspecified),0,0,0,0,0,0
CCCc1cc(C(=O)NCc2ccccc2)no1,0,0,?,?,23.1µM,0
CCCc1cc(C(=O)Nc2cccnc2)no1,0,?,0,15.1µM,?,0
Cc1ccc(Cn2c(C)c3cnn(CC(=O)NC4CCCC4)c(=O)c3c2C)cc1,?,0,-,?,0,1.26µM
O=[N+]([O-])c1cccc(NC(=S)N2CCCC2)c1,0,?,-,0,0,0
CN1CCN(c2nc(-c3cccs3)cs2)CC1,0,0,0,0,0,0
CSc1ccc(/C=C/C(=O)c2ccc(NC(C)=O)cc2)cc1,0,0,0,3µM,0,0
Cc1ccccc1OCC(=O)NC(=S)Nc1cccc2cc(O)ccc12,0,0,-,0,0,0
Clc1ccc(CSc2ncn[nH]2)cc1,0,0,0,0,0,0
CC(=O)/C(C#N)=C1\NC(=O)C(Cc2ccc(C)c(C)c2)S1 (stereo unspecified),0,?,?,21.3µM,0,0
CC(=O)c1cccc(NC(=O)CSc2nc(=O)n(Cc3ccco3)c3c2CCC3)c1,-,-,-,0,-,-
CCCCC/C=C\C\C=C/C=C/C=C/[C@@H](SCC(NC(=O)CCC(N)C(=O)O)C(=O)NCC(=O)O)[C@@H](O)CCCC(=O)O (stereo partly specified),-,-,0,-,-,-
Cc1ccc2oc(-c3ccc(C)c(NC(=S)NC(=O)c4cccs4)c3)nc2c1,0,-,?,6.01µM,8.2µM,0
Cc1ccc(-n2ccn(CC(=O)c3ccc(F)cc3)c(=O)c2=O)cc1C,-,-,-,0,-,-
SMILES,NPC1 promoter act,p53 reactivation,SMN2 splice up,FLuc counter,ELG1 genotox,Rab9 prom act
CCOc1ccc(NC(=O)CCn2c(=O)c3cccn3c3cccnc32)cc1,-,-,-,0,-,-
O=C(c1ccc(-c2ccccc2Cl)o1)N1CCCC(C(F)(F)F)C1 (stereo unspecified),0,?,-,13.5µM,?,?
N#C/C(=C\c1ccc(Sc2ccc(Cl)cc2)o1)c1nc2ccccc2[nH]1,0,0,0,0,0,0
CCc1n[n+](CC(=O)c2ccccc2)c(N)s1,0.32µM,0,4µM,2.4µM,?,0.5µM
Cc1ccc(C2C=NN(c3ccccc3)C2=O)cc1 (stereo unspecified),0,0,-,12µM,?,?
CCCn1c(NCc2ccco2)nc2ccccc21,0,?,?,0,0,0
CCN1CCc2nc3sc(C(=O)c4ccccc4)c(N)c3cc2C1,-,-,0,9.5µM,-,-
CCCc1cc(C(=O)Nc2ccc(C(C)=O)cc2)no1,0,0,0,?,?,0
Cc1ccccc1NC(=O)C1Cc2ccccc2CN1C(=O)c1ccco1 (stereo unspecified),2.8µM,0,-,?,23µM,?
CCCc1cc(C(=O)Nc2cccc(Cl)c2C)no1,?,0,-,23.9µM,18.3µM,?
COc1ccc(CCN(C)C(=O)c2cc(-c3ccccc3)nc3ccccc23)cc1OC,0,0,-,15µM,0,0
NC(=O)C1(NC(=O)[C@@H]2CC3(CC(c4cccc(NC(=O)[C@@H]5CCC(=O)N5)c4)=NO3)CN2C(=O)c2ccccc2)CC1 (stereo partly specified),2.2µM,0,0,0,0,0
Cc1nn(CC(C)C)c(=S)[nH]c1=O,0,0,5.6µM,0,0,0
FC(F)Sc1ccc(NC(=S)NC2CCCC2)cc1,0,0,?,13µM,0,3.2µM
CC(=O)Nc1ncc(Cc2cccc(Cl)c2)s1,0,0,-,0,0,0
COc1ccc2c(c1)cc1c(=O)n(CC(=O)NCc3ccco3)nc(C)n12,-,-,0,0,-,-
Nc1[nH]c(N=NC(=O)c2ccc(F)cc2)c2ccccc12,?,?,-,7.57µM,?,3.98µM
Cc1onc(-c2ccccc2)c1C(=O)N/N=C/c1cn(C)c2ccccc12,0,0,0,0,0,0
COc1ccc(CNC(=O)CN2C(=O)CCCc3ccccc32)cc1,-,-,-,0,-,-
Cc1ccc2cc(CCNC(=O)c3ccc(Br)o3)c(=O)[nH]c2c1,0,0,0,0,0,0
CCCCCCn1c(C(C)NC(=O)c2ccco2)nc2ccccc21 (stereo unspecified),0,0,0,0,0,0
Cc1cc(Cl)ccc1N=c1ssnc1Cl,0,0,0,?,0,0
Cc1ccc(-c2cc(C(=O)Nc3c(C)n(C)n(-c4ccccc4)c3=O)[nH]n2)c(O)c1,0,0,0,0,0,0
Cc1cc(NS(=O)(=O)c2ccc(NC(=O)COc3ccc(Cl)cc3Cl)cc2)no1,0,0,-,?,0,0
N#Cc1ccc(CN2CCC3(CCNCC3)CC2)cc1,-,-,0,-,-,-
SMILES,NPC1 promoter act,p53 reactivation,SMN2 splice up,FLuc counter,ELG1 genotox,Rab9 prom act
COc1ccc(/C=N\NC(=O)c2cc(O)c(O)c(O)c2)cc1COc1ccc(C(=O)OCC(C)C)cc1,0,0,-,24µM,?,0
CCOC(=O)c1cnc2c(ccc3ccccc32)c1Cl,0,-,-,3µM,?,0
COc1ccc2[nH]c(C(=O)N/N=C/c3ccc(OC)c(O)c3)cc2c1,0,?,-,5.4µM,0,0
CCOC(=O)c1ccc(NS(=O)(=O)c2cc3c(cc2C)n(C)c(=O)c(=O)n3C)cc1,-,-,-,0,-,-
CCN1CCC(N2CCN(c3ccc(F)cc3)CC2)CC1,0,-,-,0,0,0
CCOc1ccc(N2CC(NC(=O)/C=C\c3ccc4c(c3)OCO4)CC2=O)cc1 (stereo unspecified),-,-,-,0,-,-
COc1ccccc1-c1noc(-c2ccccc2C(=O)Nc2cccnc2)n1,0,0,0,15.1µM,0,0
COc1ccc(C)cc1NC(=O)c1c(C(=O)Nc2cccc(C)c2C)sc2nc(C)cc(=O)n12,-,-,0,0,-,-
Cc1ccc(-n2ncc3c(N(C)Cc4ccccc4)ncnc32)cc1,-,-,-,0.67µM,-,-
